Assay results as given in PubChem BioAssay.
Results with a measured potency or affinity are listed apart. Records with an inconclusive call do not appear. Values without a mark were called inactive. The rule behind the calls is not given here.

assay: NIH:OVCAR-3 ovarian cancer cell cytotoxicity, dose response, PAX8 inhibitor project, plate reader, dry powder samples (AID 743044); details: NIH:OVCAR-3 ovarian cancer cell viability; max activity: at 35 µM, hits give low values unless noted; series mostly up to 50 µM

SMILES | max activity
C[C@@H]1CN([C@@H](C)CO)C(=O)Cc2cc(N(C)C)ccc2O[C@H]1CN(C)Cc1ccc(Oc2ccccc2)cc1 | -11.3% [at 4.2 µM, hits give low values]
C[C@H](CO)N1C[C@H](C)[C@H](CN(C)Cc2ccc3c(c2)OCO3)Oc2ccc(NC(=O)Nc3cccc4ccccc34)cc2C1=O | 49.4% [at 4.2 µM, hits give low values]
COc1ccccc1C#Cc1ccc2c(c1)O[C@H](CN(C)Cc1cccnc1)[C@H](C)CN([C@H](C)CO)S2(=O)=O | -36.9%
C[C@@H]1CCCCO[C@H](CN(C)Cc2ccc(C(F)(F)F)cc2)[C@H](C)CN([C@H](C)CO)C(=O)c2cc(NS(=O)(=O)c3ccc(F)cc3)ccc2O1 | -10.2%
CN1c2ccc(-c3ccc(C#N)cc3)cc2[C@@H]2[C@@H](CCN2C(=O)NC2CCCCC2)[C@@H]1CO | -6.17% [at 4.2 µM, hits give low values]
Cc1ccc(S(=O)(=O)Nc2ccc3c(c2)C(=O)N([C@@H](C)CO)C[C@H](C)[C@H](CN(C)Cc2ccc(C(F)(F)F)cc2)OCCCC[C@@H](C)O3)cc1 | 9.21%
Cc1ccc(S(=O)(=O)N(C)C[C@H]2Oc3ccc(NC(=O)Nc4ccc(C(F)(F)F)cc4)cc3CC(=O)N([C@@H](C)CO)C[C@H]2C)cc1 | 15.5% [at 0.26 µM, hits give low values]
CCCN(C)C[C@H]1OCCCC[C@@H](C)Oc2ccc(NC(=O)c3ccccc3)cc2C(=O)N([C@H](C)CO)C[C@H]1C | 25.8% [at 0.5 µM, hits give low values]
